In the library only some 9.3% were active in any assay of this set; here they are far more common.
NPC1 promoter act: activates the NPC1 promoter | Huh7 NPC1 promoter luciferase reporter, 24 h | Potency, µM (top dose mostly 9.22 µM), most hits filed as activators | hit rate 2.4% among 320,000 | AID 485313; note: nearly all actives have a fitted effect of over 60% in size
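Stably transfected Huh7 (NPC1 promoter→luciferase), 1500 cells/well in Opti-MEM + 10% FBS, 2 h settle, then compound 24 h at 37 °C. Luminescence after 10 min with Amplite reagent.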
Rab9 prom act: activates the Rab9 promoter. Potency, µM (doses to about 9.22 µM), hits mostly activators. Huh7 Rab9 promoter-luciferase reporter, luminescence, 24 h. AID 485297. hit rate 2.8% among 320,000; note: nearly all actives have a fitted effect of over 60% in size
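Promoter activation is measured as luciferase luminescence in Huh7 cells stably transfected with a Rab9 promoter–luciferase construct, following 24 h compound exposure at 37 °C and 10 min reagent incubation at ambient temperature.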
ELG1 genotoxic: induces genotoxicity in HEK293T cells with luciferase-tagged ELG1; hit rate 1.3% among 330,000; Potency, µM (highest dose often 46 µM), hits mostly activators; HEK293T ELG1-luciferase reporter, luminescence, 16 h; note: nearly all actives have a fitted effect of over 60% in size
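HEK293T cells expressing luciferase-tagged ELG1 were treated with compound or DMSO for 16 hr at 37°C. Luciferase activity was then read after 30 min with ONE-Glo at room temperature; rising signal flags genetic stress.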
ELG1 repair inh: ELG1-dependent DNA repair inhibition. HEK293T ELG1-luciferase reporter, luminescence, 16 h; DNA damage induced by 5-fluorouridine. Potency, µM (top dose mostly 46.1 µM), hits mostly inhibitors. hit rate 2.3% among 330,000; note: nearly all actives have a fitted effect of over 55% in size
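In this reporter screen, reduction of luminescence relative to DMSO vehicle indicated activity. Compounds and 5-fluorouridine were added together to 2,000 cells per well, incubated for 16 hr at 37 °C, then developed with ONE-Glo.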
SMN2 splice enh: SMN2 splice variant enhancement. HEK293 SMN2-luciferase splicing reporter, luminescence, 30-36 h. Potency, µM (series often up to 46.1 µM), actives largely listed as activators. hit rate 2.8% among 210,000. AID 1458; note: nearly all actives have a fitted effect of over 55% in size
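qHTS luciferase splicing reporter: luminescence rises when SMN2 exon 7 is included in transfected HEK293 cells. Compound exposure lasted 30-36 h at 37C, with 4.5 mM final sodium butyrate as control, followed by a ONE-Glo read.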
FLuc modulator: counter-screen for miR-21 project: firefly luciferase inhibitors or activators; P08659; purified FLuc, Km substrates, luminescence inhibition; Potency, µM (series often up to 57.5 µM), most hits filed as inhibitors; hit rate 6.9% among 360,000; AID 588342; note: nearly all actives have a fitted effect of over 55% in size
Target sequence (P08659 whole entry, looked up): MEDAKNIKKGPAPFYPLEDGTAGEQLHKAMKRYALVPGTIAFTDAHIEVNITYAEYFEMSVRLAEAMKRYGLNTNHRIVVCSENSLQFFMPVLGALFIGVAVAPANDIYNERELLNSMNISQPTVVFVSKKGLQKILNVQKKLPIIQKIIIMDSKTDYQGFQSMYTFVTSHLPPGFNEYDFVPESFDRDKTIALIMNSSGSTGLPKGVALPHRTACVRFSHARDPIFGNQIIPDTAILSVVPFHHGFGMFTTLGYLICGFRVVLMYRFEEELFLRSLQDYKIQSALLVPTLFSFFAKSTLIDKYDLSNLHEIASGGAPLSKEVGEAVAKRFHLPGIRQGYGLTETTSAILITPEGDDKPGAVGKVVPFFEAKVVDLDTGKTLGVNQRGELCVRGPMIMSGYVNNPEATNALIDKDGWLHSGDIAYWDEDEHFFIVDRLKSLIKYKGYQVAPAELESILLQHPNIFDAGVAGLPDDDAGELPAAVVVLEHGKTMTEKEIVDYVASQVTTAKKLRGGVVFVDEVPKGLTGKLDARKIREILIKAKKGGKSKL
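Purified P. pyralis luciferase, 10 nM final, with Km-level 10 uM D-luciferin and 10 uM ATP in 50 mM Tris acetate pH 7.5, 10 mM Mg acetate, 0.01% Tween-20, 0.05% BSA; 6-point qHTS titration about 60 µM downward; luminescence read.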
Each line names hits and unclear results; the compound was inactive in the other large screens. Calls come from the whole dose curve; as a rule, active = well fitted curve in the direction sought with a large enough effect; inconclusive = small, poorly fitted or top-dose-only effect, or another doubt; inactive = no such curve, though single readings can be large; an effect the other way counts as inactive or inconclusive.

O=S(=O)(CCc1ccncc1)Cc1ccc2c3c(cccc13)CC2	none (no result: SMN2 splice enh)
O=C(CCCCCN1CCN(c2ccccc2-c2ccccc2)CC1)NC1CCCc2ccccc21 (stereo unspecified)	none (no result: ELG1 genotoxic, ELG1 repair inh, SMN2 splice enh, FLuc modulator)
O=C(COC(=O)Cc1ccc(Br)cc1)NCc1ccc(F)cc1	none
Cc1cc(NC(=O)c2ccc3c(c2)OCO3)ccc1NC(=O)c1ccccc1	ELG1 genotoxic inconclusive, ELG1 repair inh inconclusive, FLuc modulator inconclusive (no result: SMN2 splice enh)
O=C(/C=C/c1ccco1)N1CCCC(c2ccccc2)C1 (stereo unspecified)	FLuc modulator inconclusive
Cc1ccc(NC(=O)c2ccc(OCC3CCCO3)cc2)c(C)c1 (stereo unspecified)	Rab9 prom act inconclusive, ELG1 repair inh inconclusive, SMN2 splice enh inconclusive, FLuc modulator inconclusive
O=C(CCN1C(=O)COc2ccccc21)NCc1ccco1	none
CCc1nnc(NC(=O)c2sc3nc4cc(C)ccc4cc3c2N)s1	FLuc modulator 9.5µM
Cc1cc(-c2ccc(S(=O)(=O)NCc3ccc(F)cc3)cc2)on1	none (no result: SMN2 splice enh)
C=C(C(=O)c1ccccc1)C(C)C(=C)C(=O)c1ccccc1	ELG1 repair inh 21µM
O=C(Nc1ccc2oc(-c3ccccc3Cl)nc2c1)c1ncn[nH]1	NPC1 promoter act 1.41µM, Rab9 prom act 3.55µM, ELG1 genotoxic 8.2µM, ELG1 repair inh inconclusive, SMN2 splice enh 10µM, FLuc modulator 3.01µM
CCOC(=O)c1cnc2ccccc2c1Nc1ccc2c(c1)OCCO2	ELG1 repair inh inconclusive, FLuc modulator inconclusive
CCOC(=O)C(C)On1c(-c2ccccc2)nc2ccc([N+](=O)[O-])cc21 (stereo unspecified)	NPC1 promoter act inconclusive, Rab9 prom act inconclusive, ELG1 repair inh inconclusive
COc1ccc(OC)c(CCNC(=O)CS(=O)(=O)Cc2nc(-c3ccccc3Cl)oc2C)c1	ELG1 repair inh 21µM (no result: SMN2 splice enh)
CC(C)(C)OC(=O)NCCCCCc1cn([C@@H](CO)C(=O)NCCCCCCCCCCC(=O)N2CCN(C(=O)OC(C)(C)C)CC2)nn1	ELG1 repair inh 3.2µM, FLuc modulator inconclusive (no result: SMN2 splice enh)
Cc1cccc(NC(=O)C23CCC(C)(C(=O)O2)C3(C)C)c1 (stereo unspecified)	none
COCCn1c(C)cc(C(=O)COC(=O)c2c(C)nn(Cc3ccccc3)c2C)c1C	ELG1 repair inh inconclusive, FLuc modulator inconclusive (no result: SMN2 splice enh)
COc1ccc(-n2ccnc2CN2CCCC(CO)(Cc3cccc(OC)c3)C2)cc1 (stereo unspecified)	FLuc modulator 24µM (no result: SMN2 splice enh)
O=S(=O)(Nc1cccc(-c2ccc(N3CCCCC3)nn2)c1)c1cccs1	FLuc modulator 0.95µM (no result: NPC1 promoter act, Rab9 prom act, ELG1 genotoxic, ELG1 repair inh, SMN2 splice enh)
O=C(CSc1nnc(-c2ccc(Br)cc2)o1)N1CCN(C(=O)c2ccco2)CC1	ELG1 repair inh 23µM
Cc1nnc(N2CCCC(C(=O)NCc3ccccc3)C2)c2nn(-c3ccccc3)c(C)c12 (stereo unspecified)	none (no result: NPC1 promoter act, Rab9 prom act, ELG1 genotoxic, ELG1 repair inh, SMN2 splice enh)
Cc1ccc(CNC(=O)C2CCCCN2S(=O)(=O)c2ccccc2)cc1 (stereo unspecified)	none (no result: SMN2 splice enh)
Nc1cnn(C2OC(CO)C(O)C2O)c(=O)n1 (stereo unspecified)	ELG1 repair inh inconclusive, SMN2 splice enh inconclusive
Cc1onc(-c2ccccc2Cl)c1C(=O)Nc1nc2c(s1)CCCC2	Rab9 prom act inconclusive, ELG1 repair inh inconclusive, FLuc modulator 13µM
Cc1ccc(S(=O)(=O)N(C)C)cc1NC(=O)COC(=O)c1c(-c2ccccc2)noc1C	none (no result: SMN2 splice enh)
COc1ccc(Cn2c(C(C)C)nc3sc4ccccc4c(=O)c3c2=O)cc1	none (no result: SMN2 splice enh)
COc1ccc(CCNc2oc(COc3ccccc3F)nc2C#N)cc1	none
CC(C)(C)n1cnc2cc(NC(=O)c3ccccc3)ccc21	NPC1 promoter act 1.4µM, Rab9 prom act 1.4µM, ELG1 genotoxic 5.2µM, ELG1 repair inh inconclusive, FLuc modulator 6µM (no result: SMN2 splice enh)
Oc1ccc(-c2csc(-c3c[nH]c4ccccc34)n2)c(O)c1	NPC1 promoter act 3.5µM, Rab9 prom act inconclusive, ELG1 genotoxic inconclusive, ELG1 repair inh inconclusive, SMN2 splice enh inconclusive, FLuc modulator 11µM
Cc1ccc(S(=O)(=O)N2CCCC(C(=O)N3CCCc4ccccc43)C2)cc1 (stereo unspecified)	none (no result: SMN2 splice enh)
Cc1ccc(C(=O)Nc2nc3c(s2)CCCC3)o1	NPC1 promoter act 3.2µM, Rab9 prom act 1µM, ELG1 genotoxic 1.2µM, ELG1 repair inh inconclusive, SMN2 splice enh 14µM, FLuc modulator 1.7µM
CCOc1ccc(C(=O)Nc2ccc(N3CCN(C)CC3)cc2)cc1	ELG1 repair inh inconclusive, FLuc modulator 12µM (no result: SMN2 splice enh)
O=C(COc1ccc(Cl)cc1Cl)Nc1ccc(C(=O)Nc2ccccc2C(=O)O)cc1	none (no result: SMN2 splice enh)
COc1ccc(-n2c(C(C)n3nc(C)c([N+](=O)[O-])c3C)n[nH]c2=S)cc1 (stereo unspecified)	ELG1 repair inh inconclusive
CCN(CC)C(=O)C1CCN(Cc2ccc(OCc3ccccc3)c(OC)c2)CC1	none (no result: SMN2 splice enh)

Bioassay records as filed in PubChem.
